Data reported in PMC10726135, “HNF4α isoforms regulate the circadian balance between carbohydrate and lipid metabolism in the liver”.
Over roughly 18,000 sequences, “log2 normalized intensity” has its median near 0.36; the highest 2% begin near 7.3. Only a selection was taken, and the highest values are over-represented in it overall.

Each sequence was assayed against T1, HNF4alpha8 (COS-7 nuclear extract) (Homo sapiens, UniProt P41235-5 1-452) (assay: protein-binding microarray; COS-7 nuclear extract on double-stranded Agilent 4x180k PBM; binding buffer, salt, pH and temperature not given in the material; high values mean tight binding). Details: chain copies: 2; label: 3' end of strand 1 on the slide; dsDNA, one strand shown.
T1 sequence: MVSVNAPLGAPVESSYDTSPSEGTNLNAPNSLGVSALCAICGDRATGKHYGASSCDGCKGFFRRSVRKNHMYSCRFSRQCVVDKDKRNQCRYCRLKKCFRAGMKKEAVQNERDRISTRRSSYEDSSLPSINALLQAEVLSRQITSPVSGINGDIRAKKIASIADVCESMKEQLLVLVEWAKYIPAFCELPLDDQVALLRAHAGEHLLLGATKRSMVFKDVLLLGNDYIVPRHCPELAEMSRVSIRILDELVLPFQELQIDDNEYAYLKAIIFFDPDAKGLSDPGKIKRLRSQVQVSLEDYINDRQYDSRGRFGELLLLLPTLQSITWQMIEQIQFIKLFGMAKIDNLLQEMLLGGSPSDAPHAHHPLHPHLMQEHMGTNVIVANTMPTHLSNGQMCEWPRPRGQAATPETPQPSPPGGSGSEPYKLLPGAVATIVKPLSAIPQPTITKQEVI
Summary of the method: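 A human HNF4α isoform was expressed in COS-7 cells by transient CaPO4 transfection, and nuclear extracts were prepared. These were applied to a custom Agilent SurePrint G3 4x180k array carrying ~44,000 test sequences in quadruplicate as double-stranded ~60-nt oligonucleotides, and an Agilent G2565CA scanner imaged bound HNF4α at 2-µm resolution. The background-corrected, normalized gProcessedSignal from Agilent software was used as the binding signal.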

How did the binding signal turn out when “CACCTTCTTTCTCCCAGAGGTCGATCTGATGCCTAGGGAGATTAGAGTATCGGTCGA” was run?
The binding signal was 2.25 log2 normalized intensity.

Which binding signal does the source give for “TGGTACTATGACCTTTCACCTTTTAGCTTGGCCTAGGGAGATTAGAGTATCGGTCGA” here?
Its binding signal is 6.25 log2 normalized intensity.

Which binding signal does the source give for “ATAGACTGTCCCTCAGTGTGGGACTTTGGTGCCTAGGGAGATTAGAGTATCGGTCGA” here?
The binding signal was 3.52 log2 normalized intensity.

How did the binding signal turn out when “TTAGCTATCAGTGTTGACCTCTGGACCTCAGCCTAGGGAGATTAGAGTATCGGTCGA” was run?
Its binding signal is 7.79 log2 normalized intensity.

For “GAAAAGGCCTGACCTTTGCCCTCTGGCCCTGCCTAGGGAGATTAGAGTATCGGTCGA”, which binding signal is on record?
Its binding signal is 9.29 log2 normalized intensity.

For “TTGAATTCCTTCTTCTTCTGGGGACTTCGGGCCTAGGGAGATTAGAGTATCGGTCGA”, which binding signal is on record?
The binding signal was 2.16 log2 normalized intensity.

“TATGTCTCTCCTATTCAGGTATTTGCTCTGGCCTAGGGAGATTAGAGTATCGGTCGA” was tested. Which binding signal did it give?
Its binding signal is 0.488 log2 normalized intensity.

For “TCCGCTTGCCTGAGGGTCATGACTAAAGCAGCCTAGGGAGATTAGAGTATCGGTCGA”, which binding signal is on record?
Its binding signal is 1.13 log2 normalized intensity.

Which binding signal does the source give for “CTATAGTTATCTCTGCTGATAGCATAAAGCGCCTAGGGAGATTAGAGTATCGGTCGA” here?
The binding signal was 0.212 log2 normalized intensity.

With “CTGCTTTTGGAATTTGACCTCATTTGCTCCGCCTAGGGAGATTAGAGTATCGGTCGA” as the sequence, how does the binding signal read?
Its binding signal is 6.52 log2 normalized intensity.

How did the binding signal turn out when “CTGTGCTGCCCTTTGCCCTTTGGGAAGGGGGCCTAGGGAGATTAGAGTATCGGTCGA” was run?
The binding signal was 6.59 log2 normalized intensity.

For “GCCTCTCTGTGCTGGAACTTGCTTCCTTATGCCTAGGGAGATTAGAGTATCGGTCGA”, which binding signal is on record?
The binding signal was 1.37 log2 normalized intensity.

Which binding signal does the source give for “TAATCAGAGCAGGAATTCTGATCTTTGACCGCCTAGGGAGATTAGAGTATCGGTCGA” here?
Its binding signal is 7.96 log2 normalized intensity.

How did the binding signal turn out when “CCTTTCTACTGCCAGCCAGGGCCACCCATCGCCTAGGGAGATTAGAGTATCGGTCGA” was run?
Its binding signal is 0.592 log2 normalized intensity.

How did the binding signal turn out when “TTGCCAGTTCCCATTTGCGCTGGTTTTATGGCCTAGGGAGATTAGAGTATCGGTCGA” was run?
Its binding signal is 1.65 log2 normalized intensity.

How did the binding signal turn out when “CTCTAACCACTTTGAAATAGTGACCTCTGCGCCTAGGGAGATTAGAGTATCGGTCGA” was run?
Its binding signal is 5.01 log2 normalized intensity.

How did the binding signal turn out when “AATTCCCTGCAAGGACAAAGGTCATGTTTTGCCTAGGGAGATTAGAGTATCGGTCGA” was run?
The binding signal was 7.11 log2 normalized intensity.

With “TCTTTGCCCTCTTGGTATCAGCTTTGAGACGCCTAGGGAGATTAGAGTATCGGTCGA” as the sequence, how does the binding signal read?
Its binding signal is 1.91 log2 normalized intensity.

For “GCTAGGTGGCGGGCTGGCTCAGGACAGGTGGCCTAGGGAGATTAGAGTATCGGTCGA”, which binding signal is on record?
Its binding signal is -0.886 log2 normalized intensity.

With “AAGGCATGGGACCTTTGCCCTTCTTGTTAAGCCTAGGGAGATTAGAGTATCGGTCGA” as the sequence, how does the binding signal read?
Its binding signal is 5.47 log2 normalized intensity.

“CATACCAGGTGTAAAGTCTGGCATACAGGGGCCTAGGGAGATTAGAGTATCGGTCGA” was tested. Which binding signal did it give?
Its binding signal is 0.00259 log2 normalized intensity.

Which binding signal does the source give for “AGATGGGGTGAACTTTGGACCACATATAGAGCCTAGGGAGATTAGAGTATCGGTCGA” here?
The binding signal was 7.98 log2 normalized intensity.

How did the binding signal turn out when “AGGCCAAACAAAAATATGGACTTTGGAATTGCCTAGGGAGATTAGAGTATCGGTCGA” was run?
Its binding signal is 8.4 log2 normalized intensity.

For “CTTTGGAACCTGCCCTCTGTCCCATGGTGTGCCTAGGGAGATTAGAGTATCGGTCGA”, which binding signal is on record?
The binding signal was 2.85 log2 normalized intensity.

How did the binding signal turn out when “TTATCTTGGTGCCTGCAGAGCCTCCCCATTGCCTAGGGAGATTAGAGTATCGGTCGA” was run?
The binding signal was 2.69 log2 normalized intensity.

For “TGGACTTTGAACCTCTCTTCTTTTTCGTCTGCCTAGGGAGATTAGAGTATCGGTCGA”, which binding signal is on record?
Its binding signal is 7.42 log2 normalized intensity.

With “ACCGGCAGAGAGAAGCCACTGCGACCTTTGGCCTAGGGAGATTAGAGTATCGGTCGA” as the sequence, how does the binding signal read?
Its binding signal is 5.59 log2 normalized intensity.

With “TGTTCTTTACTTCCTTTTGTTCCTGCTCTAGCCTAGGGAGATTAGAGTATCGGTCGA” as the sequence, how does the binding signal read?
Its binding signal is 1.67 log2 normalized intensity.

For “CTGCCTGCTTGGCCTCTCCACTTGGGTATCGCCTAGGGAGATTAGAGTATCGGTCGA”, which binding signal is on record?
Its binding signal is -0.182 log2 normalized intensity.

For “CCCCACTTCCTGACTTGGCCTGAACCAGTTGCCTAGGGAGATTAGAGTATCGGTCGA”, which binding signal is on record?
The binding signal was 0.602 log2 normalized intensity.

“CCACAACCTACCCTTTGCCCTGGACATATTGCCTAGGGAGATTAGAGTATCGGTCGA” was tested. Which binding signal did it give?
The binding signal was 3.27 log2 normalized intensity.

For “TGTCCTGTGATTAAGGTCAATGGGAAACTAGCCTAGGGAGATTAGAGTATCGGTCGA”, which binding signal is on record?
The binding signal was 1.05 log2 normalized intensity.

How did the binding signal turn out when “GGACTTGGGACTTTCGAGTTAATGCTGGAGGCCTAGGGAGATTAGAGTATCGGTCGA” was run?
Its binding signal is 3.2 log2 normalized intensity.

With “TCTTTCAGTGTTGACCTTTGAACATTTCTTGCCTAGGGAGATTAGAGTATCGGTCGA” as the sequence, how does the binding signal read?
Its binding signal is 8.97 log2 normalized intensity.

With “GTTGAGAACTGAGTTTAGAATTTGAACTATGCCTAGGGAGATTAGAGTATCGGTCGA” as the sequence, how does the binding signal read?
Its binding signal is 3.68 log2 normalized intensity.

Which binding signal does the source give for “TGTGCTAGATACTGGAGATATGTTGCTGGAGCCTAGGGAGATTAGAGTATCGGTCGA” here?
Its binding signal is 0.67 log2 normalized intensity.

With “TCTCTGGCTTGATCCCTGAACTTTGCTCCCGCCTAGGGAGATTAGAGTATCGGTCGA” as the sequence, how does the binding signal read?
Its binding signal is 8.76 log2 normalized intensity.

For “TCCACAGTCAAGGCCAAAGGTTAAAAATAAGCCTAGGGAGATTAGAGTATCGGTCGA”, which binding signal is on record?
The binding signal was 4.8 log2 normalized intensity.

How did the binding signal turn out when “GACTTTGAACTTCATGTGTGGTGCAGATTCGCCTAGGGAGATTAGAGTATCGGTCGA” was run?
Its binding signal is 2.1 log2 normalized intensity.

Which binding signal does the source give for “GCTAGACTTGGACCAGCTTTTGGAAGGACTGCCTAGGGAGATTAGAGTATCGGTCGA” here?
The binding signal was 0.0118 log2 normalized intensity.

How did the binding signal turn out when “GGCTTGATCCCTGAACTTTGCTCCCACCCTGCCTAGGGAGATTAGAGTATCGGTCGA” was run?
The binding signal was 6.25 log2 normalized intensity.

“CTTGTGTAATAACGAGACCTTAGCCCTGAAGCCTAGGGAGATTAGAGTATCGGTCGA” was tested. Which binding signal did it give?
Its binding signal is -0.451 log2 normalized intensity.

“ATGCCCAAATGAATAATCCCCTCCTGGACTGCCTAGGGAGATTAGAGTATCGGTCGA” was tested. Which binding signal did it give?
The binding signal was 3.33 log2 normalized intensity.

Which binding signal does the source give for “TTAGCTTCCTCCCTTGGAATGTGACCTTAGGCCTAGGGAGATTAGAGTATCGGTCGA” here?
The binding signal was 5.27 log2 normalized intensity.

With “CATTTTTCTCTCTTGGACTCTTGGACTCCCGCCTAGGGAGATTAGAGTATCGGTCGA” as the sequence, how does the binding signal read?
Its binding signal is 7.67 log2 normalized intensity.

Which binding signal does the source give for “TGGCCAAAGTTCAGTAAATCTTAGAGAACAGCCTAGGGAGATTAGAGTATCGGTCGA” here?
The binding signal was 2.27 log2 normalized intensity.

For “CATGTTTACTTTTGCAAGGTTTGTTCTTATGCCTAGGGAGATTAGAGTATCGGTCGA”, which binding signal is on record?
The binding signal was 1.87 log2 normalized intensity.

How did the binding signal turn out when “AGGGATTCCTGAAGATCGCAGACTTTGGACGCCTAGGGAGATTAGAGTATCGGTCGA” was run?
The binding signal was 6.44 log2 normalized intensity.

With “GGACTTTGGTGTCTGACAGATAAGATTTGGGCCTAGGGAGATTAGAGTATCGGTCGA” as the sequence, how does the binding signal read?
The binding signal was 2.62 log2 normalized intensity.
